TMEM16A act: mouse TMEM16A channel activation, primary screen; Q8BHY3; HEK293 TMEM16A/YFP-H148Q/I152L, iodide quench fluorescence; hits give low values; B-score at 10 µM; 340,000 tested, 0.3% active;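 active means fluorescence-ratio B-score plate-corrected deviation score at least 3 library SD below zero, with starting fluorescence score within 5 deviations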;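 further: channel opened by trigger with iodide after compound preincubation; score built on the fluorescence ratio of max minus min over baseline; more negative score means more quench and so TMEM16A activation or potentiation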
GRK2 inh: inhibitors of human GRK2 displacing RNA aptamer | P25098 | 330,000 tested, 0.59% active | inhibition of aptamer binding, % at 10 µM | bead flow cytometry, FAM-aptamer displacement from GRK2;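 active means inhibition of aptamer binding above 40%, roughly 3 SD of noise, on plates passing a quality check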;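 further: median bead fluorescence of bound FAM aptamer so fluorescent compounds give negative values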
Target sequence (P25098 whole entry, looked up): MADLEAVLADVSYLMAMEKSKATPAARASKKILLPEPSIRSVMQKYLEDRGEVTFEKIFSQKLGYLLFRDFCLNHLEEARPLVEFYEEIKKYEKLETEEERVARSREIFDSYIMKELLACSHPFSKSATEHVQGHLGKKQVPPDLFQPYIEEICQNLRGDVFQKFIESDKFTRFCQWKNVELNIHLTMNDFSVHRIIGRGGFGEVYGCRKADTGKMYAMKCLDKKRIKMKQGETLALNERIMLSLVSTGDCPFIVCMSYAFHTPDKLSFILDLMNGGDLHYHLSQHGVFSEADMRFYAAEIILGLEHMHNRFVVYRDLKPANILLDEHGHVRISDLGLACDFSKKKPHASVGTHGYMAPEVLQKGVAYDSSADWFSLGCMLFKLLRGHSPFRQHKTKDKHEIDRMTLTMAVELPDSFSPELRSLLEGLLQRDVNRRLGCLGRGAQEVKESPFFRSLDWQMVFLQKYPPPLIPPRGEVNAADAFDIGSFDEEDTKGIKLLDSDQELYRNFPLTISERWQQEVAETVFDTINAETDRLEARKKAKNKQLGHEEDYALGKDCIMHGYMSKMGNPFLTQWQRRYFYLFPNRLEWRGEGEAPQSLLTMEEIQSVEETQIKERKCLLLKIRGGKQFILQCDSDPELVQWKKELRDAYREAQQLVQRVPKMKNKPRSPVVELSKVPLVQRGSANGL
TLR4-MyD88 BLA: inhibitors of human TLR4-MyD88 binding | O00206+Q99836 | HeLa CL3-4 TLR4/MyD88 BLA complementation, FRET ratio | inhibition, % at 8.4 µM | 200,000 tested, 0.18% active | AID 861; in the data active means inhibition above about 25%;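 further: 0% = vehicle and 100% = reference inhibitor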
ANO1 block: inhibitors of mouse TMEM16A calcium-activated chloride channel | Q8BHY3 | HEK293 TMEM16A/YFP iodide influx fluorescence, ionomycin | normalized B-score (activity score, 25-100; higher = stronger inhibition) at 10 µM | 310,000 tested, 1.2% active | AID 588511;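 active means ratio plate-corrected score three or more library SD toward inhibition, starting fluorescence score within five deviations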;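 further: score derived from kinetic fluorescence span divided by baseline fluorescence per well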
TLR9-MyD88 inh: TLR9-MyD88 interaction inhibition; AID 504734; Q9NR96+Q99836; 340,000 tested, 0.21% active; inhibition, % at 4.98 µM; CHO BLA complementation TLR9-MyD88, CCF4 FRET ratio;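 active means inhibition above the mean over all tested compounds plus 3 SD, cut at about 21% in these data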;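 further: 0% = DMSO only wells and 100% = clavulanate BLA inhibitor control wells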
NOD2-RIPK2 inh: inhibitors of human NOD2-RIPK2 interaction. O43353. inhibition, % at 4.98 µM. 360,000 tested, 0.38% active. CHO BLA complementation NOD2-RIPK2, CCF4 ratio; in the data active means inhibition above about 21%;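 further: 0% = vehicle only and 100% = reference blocker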
TMEM16A reconf: reconfirmed blocker of mouse TMEM16A calcium-activated chloride channel; shares compounds with ANO1 block; HEK293 TMEM16A/YFP-H148Q, iodide quench fluorescence; ionomycin added to raise cell calcium; inhibition, % at 10 µM; 2,300 tested, 39% active; AID 652189;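 active means mean duplicate percent inhibition, scaled so buffer wells are 0 and the reference blocker 100, over three buffer SD above buffer mean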
TMEM16A Ca cntr: calcium mobilization counter-screen hit for TMEM16A inhibitor series; shares compounds with ANO1 block; TMEM16A/YFP HEK293, Fluo4 calcium mobilization; calcium response (% of ionomycin), % at 10 µM; 2,300 tested, 2% active;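 active means duplicate-averaged calcium signal over 20% of the ionomycin maximum, relative to buffer baseline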;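 further: each well's signal is peak minus trough fluorescence divided by its pre-addition baseline; 0% = buffer wells and 100% = ionomycin wells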
Parental YFP cnt: parental YFP-HEK293 iodide quench counter-screen activity | ionomycin | shares compounds with ANO1 block | YFP ratio F(max-min)/F0 at 10 µM | AID 652233 | 2,300 tested, under 10 active;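 active means yellow fluorescent protein signal ratio exceeding the buffer control mean by over 5 SD of those controls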;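 further: ratio is mean of duplicate wells from kinetic YFP trace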
ClC-1 rat inh: selectivity of TMEM16A inhibitors: inhibition of rat ClC-1 chloride channel; shares compounds with ANO1 block; CHO ClC-1-YFP, iodide influx fluorescence quench; iodide control reads 0, buffer control 100; ratio percent, % at 10 µM; 2,300 tested, under 10 active; AID 652236;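 active means duplicate-mean ratio percent above the mean of iodide-only control wells, which defines zero, plus 5 of their SD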;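 further: higher percent means stronger block of ClC-1 iodide influx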
* marks the source's active call; other numbers are inactive results; i = inactive; . = no result shown. Sampled rows, rich in hits. Any-hit rate of the full collection: about 2.2%.

SMILES | TMEM16A act | GRK2 inh | TLR4-MyD88 BLA | ANO1 block | TLR9-MyD88 inh | NOD2-RIPK2 inh | TMEM16A reconf | TMEM16A Ca cntr | Parental YFP cnt | ClC-1 rat inh
C#CCN1CCc2onc(-c3ccc(Br)cc3)c2C1=O | . | . | . | . | . | 5.9 | . | . | . | .
O=C(CN(c1cccc([N+](=O)[O-])c1)S(=O)(=O)c1ccccc1)NCc1cccnc1 | i | 0.0 | . | i | -3.2 | -5.2 | . | . | . | .
CCCc1cc(C(=O)Nc2ccc(C(=O)c3ccccc3)cc2)n(C)n1 | i | 0.0 | . | 100* | 8.1 | -1.8 | 40.0%* | i | -0.917 | -14.0
O=C(c1ccc(-c2ccccc2)cc1)c1ccccc1C(=O)N1CCOCC1 | i | 4.0 | -2.1 | 100* | -2.2 | -0.4 | i | i | -1.2 | -9.5
c1ccc(COCCC2CO2)cc1 (centres undefined) | . | 0.0 | . | i | . | . | . | . | . | .
CCCNC(=O)Nc1cc(S(=O)(=O)CC)ccc1O | i | 3.0 | . | i | -2.6 | -1.1 | . | . | . | .
COc1cccc(C(=O)Nc2ccc(C(=O)c3ccccc3)cc2)c1 | i | 0.0 | . | 100* | -0.9 | -2.6 | 26.0%* | i | -1.08 | -18.5
CN1OC[C@@H]2CN(S(=O)(=O)c3cc(Cl)cc(Cl)c3)[C@H](c3ccc(-c4ccc(C#N)cc4)cc3)C[C@@H]21 | . | . | . | . | . | 5.7 | . | . | . | .
O=Cc1cn(-c2ccccc2)nc1-c1ccccc1 | i | 0.0 | . | i | 0.0 | 2.1 | . | . | . | .
Cc1ccc(C(C)C)cc1OCC(=O)Nc1ccc(N2CCCCC2)cc1 | i | 0.0 | . | 25* | -0.1 | 4.4 | i | i | -0.688 | -0.5
COc1ccc(-c2cc(=O)c3c(O)cc(OC4OC(COC5OC(C)C(O)C(O)C5O)C(O)C(O)C4O)cc3o2)cc1O (centres undefined) | i | 5.0 | . | i | 2.4 | -2.0 | . | . | . | .
COc1cc2oc(=O)ccc2c(OC)c1CC(O)C(C)(C)O (centres undefined) | i | 0.0 | . | i | 7.5 | -1.9 | . | . | . | .
COc1ccc(NC(=O)c2csc(Cc3ccc(Cl)cc3)n2)cc1 | i | 0.0 | -10.7 | 100* | 7.4 | -2.4 | i | i | -0.909 | -4.0
C1CCC(NC2=NCCC2)CC1 | i | 0.0 | -0.1 | 100* | 2.7 | 2.9 | i | i | -1.1 | -4.5
Cc1ccc(C)c(C(Nc2ccccc2)c2ccc3ccc(C)nc3c2O)c1 (centres undefined) | . | . | . | . | . | -2.8 | . | . | . | .
CCOC(=O)CCc1c(C)c2ccc(OC(C)C(=O)OCC)c(C)c2oc1=O (centres undefined) | i | 0.0 | -7.7 | 100* | -0.4 | 1.1 | 33.5%* | i | -0.983 | -29.0
COc1cc2c(cc1OC)C(=Cc1ccc(N(C)C)cc1)C=C2 | i | . | . | . | -3.6 | -6.5 | . | . | . | .
COc1ccc(N2CCN(S(=O)(=O)CCNC(=O)COc3ccccc3C)CC2)cc1 | i | 0.0 | . | i | -13.0 | -5.5 | . | . | . | .
CNC(=O)COC(=O)c1ccccc1Nc1ccccc1 | i | 0.0 | -11.2 | i | -0.8 | -5.3 | . | . | . | .
O=C(O)CN1C(=O)/C(=C\c2cccc(OCc3ccccc3)c2)SC1=S | i | 5.0 | . | i | 1.7 | 1.6 | . | . | . | .
COCCCNC(=O)CN(c1ccc(F)cc1)S(=O)(=O)c1ccc2c(c1)OCCO2 | i | 2.0 | . | i | -10.7 | -11.2 | . | . | . | .
Cc1ccc(C)n1-n1c(C)nc2sc(-c3ccccc3)cc2c1=O | i | 1.0 | -1.7 | 100* | -24.1 | -2.1 | i | i | -0.942 | 2.5
CCCCCCc1c(C)c2ccc(OCC(=O)N[C@@H](Cc3ccccc3)C(=O)O)cc2oc1=O | i | 1.0 | . | i | 2.3 | 2.5 | . | . | . | .
CCOC(=O)N1CCN(C(=O)CSCC(=O)Nc2nc(-c3ccc(-c4ccccc4)cc3)cs2)CC1 | i | 0.0 | -6.4 | 100* | -13.4 | -5.0 | 24.0%* | i | -0.868 | -20.0
O=C(NCCOc1nc(N2CCCCC2)nc(N2CCOCC2)n1)Nc1ccccc1 | i | 0.0 | -14.0 | i | -7.1 | 0.9 | . | . | . | .
SMILES | TMEM16A act | GRK2 inh | TLR4-MyD88 BLA | ANO1 block | TLR9-MyD88 inh | NOD2-RIPK2 inh | TMEM16A reconf | TMEM16A Ca cntr | Parental YFP cnt | ClC-1 rat inh
C/C(=N\NC(=O)CSc1nc(C)[nH]c1[N+](=O)[O-])c1ccc(F)cc1 | i | 0.0 | . | 100* | 1.6 | 0.3 | i | i | -0.929 | -3.0
Cc1ccccc1NC(=O)C1CCCN1S(=O)(=O)c1ccc2c(c1)n(C)c(=O)c(=O)n2C (centres undefined) | i | 2.0 | 5.3 | 25* | 1.4 | 9.2 | i | i | -1.13 | 5.0
CC1CN(S(=O)(=O)c2ccc(C(=O)Nc3nnc(-c4ccc5c(c4)CCCC5)o3)cc2)CC(C)O1 (centres undefined) | i | 0.0 | 6.1 | 100* | -2.5 | -8.2 | 32.0%* | i | -0.998 | -13.5
COc1ccc(-c2csc(NC(=O)CSc3nc(SC)ns3)n2)cc1 | i | 2.0 | -2.3 | 100* | -5.3 | -10.0 | 21.0%* | i | -1.01 | -6.0
CN(CC(=O)Nc1cccc(S(=O)(=O)N2CCOCC2)c1)CC(=O)Nc1ccc(Cl)c(C(F)(F)F)c1 | i | 0.0 | . | 25* | -8.2 | -3.3 | i | i | -1.31 | -9.5
CC(C)c1ccc(NC2CCCN(C(=O)c3n[nH]c4c3CCC4)C2)cc1 (centres undefined) | i | 0.0 | . | 25* | 2.0 | 5.7 | 20.5%* | i | -1.08 | -15.5
COc1cccc(C(=O)NC(=S)Nc2ccc3c4c(cccc24)CC3)c1 | i | 29.0 | 0.3 | i | -6.6 | -9.0 | i | i | -0.523 | -5.5
O=C(Cn1cnc2ccccc21)Nc1ccc(SC(F)F)cc1 | i | 0.0 | 0.8 | 25* | -0.6 | 2.6 | 20.5%* | i | -0.895 | -20.0
CN(C(=O)OC(C)(C)C)c1ccc(-c2nc3ccccc3s2)cc1 | i | . | . | 25* | 2.1 | -4.1 | 24.5%* | i | -1.36 | -8.5
COc1cc2c3c(c1)C(C)=CC(C)(C)N3C(=O)C2=O | i | 2.0 | 1.1 | i | 0.0 | 11.7 | . | . | . | .
COC(=O)[C@H](CC(C)C)NC(=O)NC1CCCCC1C (some centres undefined) | i | 0.0 | -3.0 | 25* | -4.2 | 1.4 | i | i | -1.05 | -10.0
C/C=C/C(=O)N1CC2(CC(c3cccc(NC(=O)CC)c3)=NO2)C[C@H]1C(N)=O (some centres undefined) | i | 12.0 | . | i | 1.3 | -0.6 | . | . | . | .

Source: PubChem BioAssay (several laboratories)
